Consider 14 molecules from PMC12136788.

The chains are these.
T1: UNK ZnF1-3 (human, UniProt Q9C0B0 31-174)
T1 sequence: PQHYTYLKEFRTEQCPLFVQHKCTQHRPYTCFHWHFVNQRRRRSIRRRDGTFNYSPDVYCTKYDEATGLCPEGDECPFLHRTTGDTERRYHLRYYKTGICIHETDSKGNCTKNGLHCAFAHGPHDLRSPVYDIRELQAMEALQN

B1: chr18:56819859:56819860:+_ENSG00000166562_ENST00000588875|hu_mus|FALSE|FALSE (ssRNA)
RNA: GGGAGUUCUACAGUCCGACGAUCAACCUUGAUUACUCUGUGAACUAUCGGAAUGUCUCUUCCUUCAACCUUAAAAACAACUAUUUCACCAGCUCUGAUGGGGUCCUCCCGGAAAUUCGUGAGGAACAGCAGAUCUCCUCUGUGCAACAGAGGAUUGAGCAUCA
B2: 224577001_224577121_2655_3pUTR_ENSG00000162923_ENST00000295024|human|control|control (ssRNA)
RNA: GGGAGUUCUACAGUCCGACGAUCCGGGCAAGGCUAGAAUCCAUGAACCAAGCUGCAAAGAUCUCAAGCUAAAUAAGGCGGAAAGAUUUGGAGAAACAAAAGAAGGAAAUUCUUUCCUAUCCAAUGUAUACUCUUCAGACUAAUCAACAGAGGAUUGAGCAUCA
B3: chr2:62099399:62099400:-_ENSG00000115484_ENST00000544079|hu_hu|FALSE|FALSE (ssRNA)
RNA: GGGAGUUCUACAGUCCGACGAUCGUAGGAUUCCAUACCACUCAGUGUUCGUGAAUAUUCAGUUAAUCGUAGGGCCAACUCUAUUUCUGGAGCACCACCUCCUGCAAUAAGAGCCCUCUUCUUCACUAAACAACGAAUAACACACAACAGAGGAUUGAGCAUCA
B4: chr13:30086970:30086971:-_ENSG00000139514_ENST00000380752|hu_mus|FALSE|FALSE (ssRNA)
RNA: GGGAGUUCUACAGUCCGACGAUCAGGCCCUGUGUAGGCUGGGGAAGUGUGCUACCACUAGGCUACACGCCUGUCCAGCCCCACUAACUCUUCCAUUCUCAAGAAUCUUCCAAAGCAGAGGAAAGACAGGGCCAUCAGUCUACCCAACAGAGGAUUGAGCAUCA
B5: 101904251_101904371_108_5pUTR_ENSMUSG00000058655_ENSMUST00000169681|mouse|control|control (ssRNA)
RNA: GGGAGUUCUACAGUCCGACGAUCGGAGAGAGAACGCAAAGGACCCGGAUGAGGCAGUCACGUGAUUAUAGCGGGCGCGACGGGCUUGGAGACGUGAAACCAGGAGGGGGCGGGGAGCCGAGGACGGAGGCAGAAGGCGGGGCGCAACAGAGGAUUGAGCAUCA
B6: 125499526_125499646_756_3pUTR_ENSMUSG00000091337_ENSMUST00000164756|mouse|control|control (ssRNA)
RNA: GGGAGUUCUACAGUCCGACGAUCCUGUGAGACCAAAGAGGAACGAUUUGGUCUUUUUCUCCUCGCGAUUCUCAGGUUUAACACUCCUCCUUCCUCGAUUCUCCUUUUCCACAAUGCAUGGUCAUUCACUGUCCCGUCUUCUAUCAACAGAGGAUUGAGCAUCA
B7: 19967392_19969057_911_3pUTR_ENSMUSG00000002428_ENSMUST00000002502|mouse|control|control (ssRNA)
RNA: GGGAGUUCUACAGUCCGACGAUCUCCCAGAAUGGUGGUAGUUCUUUACUGUUCUCUCGUGCGAUCAUCCAAGCUAGAGCUUGUUUUUGGUGUGGAAGCAACGGUGUUUCAAUAGCCUCAGCUGGUUCCAUUUCAACAGUUCUACAACAGAGGAUUGAGCAUCA
B8: chrX:21990627:21990628:+_ENSG00000102172_ENST00000404933|hu_hu|FALSE|FALSE (ssRNA)
RNA: GGGAGUUCUACAGUCCGACGAUCCACCCGCCCAGUACUGUCCUGACUCAAUUCUUUCAUUCUUUCCUCUACUUUGUUCAAAAUACUGUCGAUCUCUUCUUUGCCUUGCGCAUCACCAUCAUAACUCUGAAGGUCCAGCAACACCAACAGAGGAUUGAGCAUCA
B9: chr14:102516957:102516958:+_ENSG00000197102_ENST00000360184|hu_mus|motif|central (ssRNA)
RNA: GGGAGUUCUACAGUCCGACGAUCCCAUCAACCCUUCCACACCGUUAAGGAUGAAUGAAGGUUAAAUAUUGGGAGUUUCCGGUUCCAGAAAGAGGACUGGAGAAAAGUCUAGCUUUACUCAGUGCACAGAACGGCAACUCCACGCAACAGAGGAUUGAGCAUCA
B10: chr18:67943652:67943653:+_ENSMUSG00000079614_ENSMUST00000025421|mus_hu|FALSE|FALSE (ssRNA)
RNA: GGGAGUUCUACAGUCCGACGAUCAGUUGUCCUUUUAACCCAGUGGCUCUGUCCUCGCAGUUUAUCAUUUGAUUCUCCUACUAUUUCUUCCCAUACAGCAGCUGUUCGGUCAAAAGAACAGGAAGCCAAAACCUGCCCAAAUUCCAACAGAGGAUUGAGCAUCA
B11: chrX:20185780:20185781:-_ENSG00000177189_ENST00000379565|hu_mus|motif|central (ssRNA)
RNA: GGGAGUUCUACAGUCCGACGAUCUUUGGUUAUAGUAAACAGGACAGCGCUGGCCUCUCGCUCUGAGAAAAACUUCUGUCGGAGAAUCUUAUCCAGCAAUUCACCUCCUUUCAUAAGUUCUGUUACUACAUACACAUAUUUUCCCAACAGAGGAUUGAGCAUCA
B12: chr11:77843920:77843921:+_ENSMUSG00000037791_ENSMUST00000049167|mus_hu|motif|central (ssRNA)
RNA: GGGAGUUCUACAGUCCGACGAUCUUUUUUAUAUACAGAAUACAGGAAAGUUUCUGUAAAGUCUAAAACAUUACAAUUACGGUGUACAUUGGUACUGGUUGUGGGGGUGGGAGGAGAGGAGGGAACCAGGGGCAGGAGGAAGAGCAACAGAGGAUUGAGCAUCA
B13: chr1:167252050:167252051:+_ENSMUSG00000040836_ENSMUST00000111450|mus_mus|motif|central (ssRNA)
RNA: GGGAGUUCUACAGUCCGACGAUCGGAUACCAUUGAAGACAAGAGCCACAUGGUGGCUUCCCUUUCACAUCCACCAUCUCGGGUCCUCCUGAUGCCCCAGCCACAUCUCCAUCUGCUUCUAACGUGUGCUUUCGAAGCCUCGUUCAACAGAGGAUUGAGCAUCA
B14: chr12:96259795:96259796:+_ENSG00000139343_ENST00000266735|hu_hu|FALSE|FALSE (ssRNA)
RNA: GGGAGUUCUACAGUCCGACGAUCAAGGACAUUAUUACACCUUAUUAAAACUUCACCCAGAUGUCCAGACAAAGCUCCAUCUAUGUAUUCUUCUGUAUUUGCAAGCUGCAUGUUCAUGUAGCCAUCUACAGAUACCAGAUAGCCCAACAGAGGAUUGAGCAUCA

Over roughly 24,000 sequences, “enrichment r” has its median near 0.99; the highest 2% begin near 3.7. Not all results are given here.

The assay concerns the target T1, UNK ZnF1-3. The assay is described as follows: nsRBNS (natural sequence RNA bind-n-seq); RBNS binding buffer (assumed for nsRBNS): 25 mM Tris pH 7.5, 150 mM KCl, 3 mM MgCl2, 0.01% Triton X-100, 500 ug/ml BSA, 20 U/ml SUPERase-In, 4 C; UNK is unkempt and MSI1 is Musashi-1; names of the RNAs are library labels; protein concentration not given here; high values mean tight binding.
Consider B1, for which the binding signal was 0.758 enrichment R. Consider B2, for which the binding signal stood at 1.48 enrichment R. As for B3, the binding signal was 1.13 enrichment R.

B4 gave a binding signal of 1.02 enrichment R. The figure for B5 is 3.03 enrichment R; for B6 it is 0.473 enrichment R; for B7 it is 0.75 enrichment R. B8 showed a binding signal of 0.997 enrichment R. The figure for B9 is 1.11 enrichment R; for B10 it is 1.28 enrichment R. The figure for B11 is 0.794 enrichment R; for B12 it is 1.66 enrichment R; for B13 it is 0.721 enrichment R.

For the molecule B14, the binding signal is 0.574 enrichment R.
